In the library only some 12% were active in any assay of this set; here they are far more common.
ROMK mod: modulates human ROMK potassium channel activity; B-score at 10 µM; AID 1918; Tet-inducible ROMK, thallium flux fluorescence; actives lie on both sides; P48048; 2% of 130,000 active;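 active = signal ratio slope over the read window, or its plate-corrected B-score, at least 3 SD from the plate mean, either direction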;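 note: B-score of the F/F0 ratio slope over 7 to 12 s after thallium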
Insulin prom inh: TRM-6 insulin promoter activity inhibition. TRM-6 cells (human fetal islet line), insulin promoter-eGFP reporter, imaging; reporter expression induced with tamoxifen. inhibition, % at 2 µM. 0.9% of 130,000 active. AID 1273;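 active = inhibition above the mean plus 3 SD, with well images judged a real hit on visual review, cut at about 60% in these data, passing the limit was not always enough; inconclusive = inhibition over the cutoff but images rejected on review; inactive = inhibition not above the cutoff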
L major viab: inhibitors of Leishmania major promastigote growth; Leishmania major promastigotes, resazurin fluorescence viability; AID 1063; 9% of 200,000 active; inhibition, % at 10 µM; in the data active = inhibition above about 50%;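 note: promastigotes grown with compound for 44 hours at 28 °C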
Cl transport mod: KCC2 (human) Cl- transport modulation. B-score of Tl+ flux slope (higher = more flux/activation; lower = inhibition) at 10 µM. Q9H2X9. 2.2% of 190,000 active. KCC2 cells, thallium flux FluoZin-2 fluorescence;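 active = thallium flux slope and its plate-corrected score both differing from the plate sample mean at a set confidence after two filtering rounds, in either direction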;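 note: slope of fluorescence scaled to starting intensity during 10 to 20 s after thallium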
Target sequence (Q9H2X9 whole entry, looked up): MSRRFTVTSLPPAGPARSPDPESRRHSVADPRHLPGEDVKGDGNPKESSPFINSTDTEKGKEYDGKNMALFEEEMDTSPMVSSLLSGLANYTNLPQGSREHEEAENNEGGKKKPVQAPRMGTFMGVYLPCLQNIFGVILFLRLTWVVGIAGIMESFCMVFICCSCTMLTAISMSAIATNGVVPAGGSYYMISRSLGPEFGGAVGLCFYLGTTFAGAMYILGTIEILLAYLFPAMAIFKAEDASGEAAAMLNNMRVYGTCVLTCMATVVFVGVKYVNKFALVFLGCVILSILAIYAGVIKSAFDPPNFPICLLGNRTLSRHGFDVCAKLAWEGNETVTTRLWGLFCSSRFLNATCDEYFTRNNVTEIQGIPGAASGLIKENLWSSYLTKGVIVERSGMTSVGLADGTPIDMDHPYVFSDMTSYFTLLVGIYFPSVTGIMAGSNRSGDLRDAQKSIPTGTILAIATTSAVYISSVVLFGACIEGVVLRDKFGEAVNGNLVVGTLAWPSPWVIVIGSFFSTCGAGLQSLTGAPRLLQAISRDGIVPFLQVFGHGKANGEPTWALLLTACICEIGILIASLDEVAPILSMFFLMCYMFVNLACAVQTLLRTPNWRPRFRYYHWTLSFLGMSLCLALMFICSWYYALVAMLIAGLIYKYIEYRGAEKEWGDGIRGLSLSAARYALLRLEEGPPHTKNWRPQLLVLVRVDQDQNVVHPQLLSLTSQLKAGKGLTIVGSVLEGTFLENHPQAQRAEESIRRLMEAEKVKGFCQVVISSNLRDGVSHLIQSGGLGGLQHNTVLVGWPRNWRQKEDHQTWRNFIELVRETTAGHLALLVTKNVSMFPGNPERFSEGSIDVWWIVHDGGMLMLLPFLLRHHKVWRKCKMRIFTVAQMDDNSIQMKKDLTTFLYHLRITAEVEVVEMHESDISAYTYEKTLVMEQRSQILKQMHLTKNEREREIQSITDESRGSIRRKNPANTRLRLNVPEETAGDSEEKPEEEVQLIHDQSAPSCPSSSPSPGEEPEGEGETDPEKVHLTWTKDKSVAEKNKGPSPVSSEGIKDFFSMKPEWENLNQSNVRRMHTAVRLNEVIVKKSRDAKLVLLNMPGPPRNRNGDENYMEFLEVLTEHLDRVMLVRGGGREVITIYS
WT yeast gro inh: growth inhibition of WT yeast, mitochondrial fusion screen | mitochondrial fusion phenotypic screen, WT strain | inhibition, % at 10 µM | 2.1% of 190,000 active | AID 1362; in the data active = inhibition above about 58%; tested in S. cerevisiae
Ins promoter up: MIN6 insulin promoter up-regulation. 0.3% of 190,000 active. AID 1625. z-score at 5 µM. MIN6 insulin promoter-GFP reporter, high-content imaging; active compounds read high;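 active = z-score above 3 at 5 µM with at least 500 cells counted in the well; inconclusive = wells under 500 cells, flagged as cytotoxic or low count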
Of the large screens only hits and unclear results are named; the others gave an inactive call.

COc1ccc(NC(=O)N2CCCC(C(=O)NC(C)C)C2)cc1 (stereo not given)	none (no result: ROMK mod, Ins promoter up)
CC1(C(=O)O)Sc2[nH]c(=O)sc2C2c3ccccc3OC(=O)C21 (stereo not given)	none
COc1ccc(NC(=S)N(CCCN2CCCC2)Cc2cccn2Cc2ccc(Cl)cc2)cc1Cl	L major viab 100, WT yeast gro inh 87 (no result: Insulin prom inh)
COc1cccc(C(=O)N2CCN(C3CCN(Cc4ccccc4)CC3)CC2)c1	L major viab 90 (no result: Insulin prom inh)
CCN(C(=O)c1cnc(N2CCN(c3ncccn3)CC2)c2ccccc12)c1cccc(Cl)c1	WT yeast gro inh 63 (no result: ROMK mod)
CC(C)(C)c1ncc(S(=O)(=O)c2ccc(C(F)(F)F)cn2)c(N)n1	none (no result: ROMK mod, Insulin prom inh, L major viab, WT yeast gro inh)
COc1ccc(NC(=S)N(Cc2ccc(C)cc2)Cc2ccccn2)cc1	L major viab 95.4
CCN(CC)CCCNC(=S)Nc1ccc(Br)cc1	L major viab 83 (no result: ROMK mod)
COc1ccc(Br)cc1C(=O)Nc1ccc(C(=O)O)cc1	none
CC(C)(C)NC(=O)c1cccc(NC(=O)CSc2ccc(Cl)cc2)c1	L major viab 91 (no result: Ins promoter up)
COc1ccc(-n2cc(-c3ccccc3)c3c(N4CC(C)OC(C)C4)ncnc32)cc1 (stereo not given)	WT yeast gro inh 68
CC(NC(=O)COC(=O)Cc1ccccc1[N+](=O)[O-])c1ccccc1 (stereo not given)	L major viab 60
Nc1nonc1C(=O)NCCNc1ncccc1[N+](=O)[O-]	none
CC1CCCN(CCCOc2ccc([N+](=O)[O-])cc2)C1 (stereo not given)	L major viab 89 (no result: ROMK mod)
O=C(NNC(=O)c1ccccc1Cl)c1ccccc1Cl	none (no result: ROMK mod, Insulin prom inh, L major viab, WT yeast gro inh)
Cc1ccc(Cc2c(C)[nH]c(=S)[nH]c2=O)cc1	none (no result: Insulin prom inh, L major viab, WT yeast gro inh)
O=[N+]([O-])c1ccc(COc2ccccc2/C=N/O)cc1	none
CN1CCC(OC(=O)c2ccc(Br)cc2)CC1	L major viab 85 (no result: ROMK mod, WT yeast gro inh, Ins promoter up)
COc1ccc2nc(NC(=O)c3cccc(OCc4c(C)noc4C)c3)sc2c1	WT yeast gro inh 73 (no result: ROMK mod, Insulin prom inh)
Fc1cccc(F)c1-n1c(CN2CCCCC2)csc1=S	L major viab 56 (no result: Insulin prom inh)
CCOC(=O)c1ccc(NC(=S)Nc2cccc(N)n2)cc1	none (no result: ROMK mod, Insulin prom inh, L major viab, WT yeast gro inh)
O=C(COC(=O)CCc1nc2ccccc2c(=O)[nH]1)NC(=O)NC1CCCC1	L major viab 53
C=C(C)C1CC=C(C)/C(=N/NC(=S)Nc2ccccc2)C1 (stereo not given)	Cl transport mod 6.5
CC1=CC(C)(C)Nc2ccc(OC(=O)CCN3C(=O)c4ccccc4C3=O)cc21	L major viab 79
Cc1ccccc1OCc1nc(-c2ccc(NC(=O)c3cccs3)cc2)no1	L major viab 71
COc1cccc(C(=O)N2CCC(O)(c3cccnc3)CC2)c1	none (no result: ROMK mod, Insulin prom inh, Cl transport mod)
C=CCNC(=S)Nc1ccc2nc(C)c(C)nc2c1	none (no result: ROMK mod)
COC(=O)c1c(S(C)(=O)=O)nc(-c2ccccc2)[nH]c1=O	none
OCC1(CCc2ccccc2)CCN(Cc2ccc(OC(F)F)cc2)CC1	L major viab 82 (no result: Insulin prom inh)
COc1ccc(C(=O)C(CCCCC(CN(C)C)C(=O)c2ccc(OC)cc2)CN(C)C)cc1 (stereo not given)	L major viab 100.5 (no result: Insulin prom inh)
COC(=O)c1ccc(C(=O)OC)c(NC(=O)COC(=O)C2CC2C)c1 (stereo not given)	L major viab 76 (no result: WT yeast gro inh)
Cc1ccc(NC(=S)N(CCCN2CCCC2)Cc2cccn2Cc2ccc(Cl)cc2)cc1Cl	L major viab 100, WT yeast gro inh 77 (no result: ROMK mod)
CCC(C)N(C(=O)c1csnn1)C(C(=O)NCc1ccc(F)cc1)c1ccco1 (stereo not given)	none (no result: Insulin prom inh)
COc1ccc(-c2cc(C(F)F)n3ncc(C(=O)Nc4cccc(S(=O)(=O)N5CCOCC5)c4)c3n2)cc1	L major viab 65 (no result: Insulin prom inh)
O=C1Nc2ccccc2/C1=N\N=C\C1=C(N2CCOCC2)C(=C\c2ccccc2)/CC1	WT yeast gro inh 61 (no result: ROMK mod, Cl transport mod)
COc1ccc(N2C(=O)[C@@H]3C(c4cccnc4)=NO[C@@H]3C2=O)cc1	none (no result: ROMK mod, Insulin prom inh, L major viab, WT yeast gro inh)
COc1ccc(O[C@H]2C=C[C@@H](c3ccccc3)O[C@@H]2COC(=O)CC/C(C)=N/O[C@@H](C)c2cc(-c3c(C)cc(C)cc3C)no2)cc1	none
COc1cccc(C(C(=O)NC(C)(C)C)N(CCC(C)C)C(=O)CCC(=O)Nc2cc(C)on2)c1OC (stereo not given)	none (no result: Insulin prom inh)
COc1ccc(C(C(=O)NC2CCCC2)N(C(=O)c2snc(-c3ccc(F)cc3)c2N)c2ccc(OC)cc2)cc1 (stereo not given)	L major viab 63.0
CC(C)CCn1c(SCC(=O)N2CC(=O)Nc3ccccc32)nc2scc(-c3cccs3)c2c1=O	none
Cc1cccc(C)c1NC(=O)CSc1nnc(NC(=O)CN2CCOCC2)s1	none (no result: ROMK mod)
Fc1ccccc1CSc1nnc(-c2cnccn2)n1Cc1ccco1	none (no result: ROMK mod, Cl transport mod)
FC(F)(F)c1ccc(C2Nc3cccc4cccc(c34)N2)cc1	none (no result: Insulin prom inh, Cl transport mod)
O=C(CSCc1cccc(Br)c1)N=Nc1c(O)[nH]c2ccccc12	none (no result: ROMK mod)
O=C(Nc1ccc([N+](=O)[O-])cc1Br)c1cccnc1	L major viab 54.4
COc1ccccc1NC(=O)Cn1c(=O)sc2ccccc21	none (no result: Insulin prom inh)
O=C(Nc1ncc(Br)s1)C(Cc1ccccc1)n1cccc1 (stereo not given)	WT yeast gro inh 82 (no result: ROMK mod, Insulin prom inh, Cl transport mod)
CCOC(=O)c1c(-n2cnnn2)sc2c1CCCC2	none (no result: ROMK mod, Insulin prom inh, L major viab, WT yeast gro inh)
Cc1ccc(C(C)C)c(OCC(O)CN2CC(C)OC(C)C2)c1 (stereo not given)	L major viab 95 (no result: Cl transport mod)
O=C(CCn1cnnn1)Nc1ccc(Cl)cc1Cl	none (no result: Insulin prom inh)
COc1cc2c(C(=O)NCc3ccccn3)cn(CC(C)C)c(=O)c2cc1OC	none (no result: ROMK mod, Insulin prom inh)
C/C(=N\N=C(/N)SC1CC(=O)N(c2ccc(Br)cc2)C1=O)c1cccs1 (stereo not given)	L major viab 100, WT yeast gro inh 65 (no result: ROMK mod, Insulin prom inh)
CCNC(=O)C/C(C)=N/NC(=O)C12CC3CC(CC(C3)C1)C2	none (no result: Insulin prom inh, Cl transport mod)
COc1ccc(C2C(C(=O)c3ccco3)=C(O)C(=O)N2CC2CCCO2)cc1 (stereo not given)	none (no result: Insulin prom inh)
Cc1ccc(C(C)C)c(OCC(O)CN2CCOCC2)c1 (stereo not given)	L major viab 88 (no result: ROMK mod)
CCCc1ccc(S(=O)(=O)NCCc2ccncc2)cc1	none (no result: ROMK mod)
COc1ccc([N+](=O)[O-])cc1N(CC(O)CN1CCCCC1)S(=O)(=O)c1ccc(C)cc1 (stereo not given)	L major viab 55.9
COc1ccc(N2C(=O)CCC(C(=O)N3CCOCC3)C2c2ccc(F)cc2)cc1 (stereo not given)	none (no result: ROMK mod)
Cc1ccc(C2CC(C(F)(F)F)n3nc(C(=O)NCc4ccco4)cc3N2)cc1 (stereo not given)	none (no result: ROMK mod, Insulin prom inh, Cl transport mod)
CCCCN(CCCC)CC(O)CN(c1cc([N+](=O)[O-])ccc1OC)S(=O)(=O)c1ccccc1 (stereo not given)	L major viab 71.2 (no result: ROMK mod, Insulin prom inh)
NC(=O)C1(NC(=O)[C@@H]2CC3(CC(c4cccc(NC(=O)[C@@H]5CCC(=O)N5)c4)=NO3)CN2C(=O)Cc2ccc(Cl)cc2)CC1 (stereo not given in full)	none (no result: ROMK mod, Ins promoter up)

Bioassay records: PubChem, several laboratories
